Data as given in PubChem BioAssay (Tox21).
Unmarked numbers belong to inactive results. Active and inactive are the calls of the source. Calls follow the shape of the dose curve; as a rule, active = well fitted curve in the direction sought with a large enough effect in the repeat runs; inconclusive = weak or mixed curves; inactive = flat fitted curve, though single readings scatter.

Test: qHTS assay to test for compound auto fluorescence at 535 nm (green) in HEK293 cells (AID 720680)
Conditions: green autofluorescence 485/535 nm; series mostly up to 91.3 µM
% is scaled to controls: 0 for no effect and ±100 for the full control effect.

Structure (SMILES)	outcome	fluorescence, % of fluorescein
C=C(C)[C@@H]1CC=C(C)CC1	inactive	–
COS(=O)(=O)O	inactive	–
O=NN(CCCl)C(=O)NC1CCCCC1	inactive	–
CCCCCCCCCCCCCBr	inactive	–
CC1(C)[C@H]2CC[C@](C)(C2)[C@H]1O	inactive	–
C[C@H]1[C@@H](c2ccccc2)NC(=O)N1C	inactive	–
O=S(=O)(O)c1ccc2c(N=Nc3ccc(S(=O)(=O)O)c4ccccc34)c(O)c(S(=O)(=O)O)cc2c1	inactive	–
CCO[Si](CC)(OCC)OCC	inactive	–
C[C@@H](O)C(=O)O	inactive	–
O=C(O)CONC(=O)c1ccccc1	inactive	–
O=C=NCC1CCCC(CN=C=O)C1 (configuration not stated)	inactive	–
O=C(O)[C@H](O)c1ccccc1	inactive	–
c1ccc2c(CC3=NCCN3)cccc2c1	inactive	–
CN1CCOC(c2ccccc2)c2ccccc2C1 (configuration not stated)	–	-0.0031% [at 18.6 µM]
CC(C)OC(=O)OCOP(=O)(CO[C@H](C)Cn1cnc2c(N)ncnc21)OCOC(=O)OC(C)C	inactive	–
C=CC(=O)CCCCC	inactive	–
COC(=O)c1cccc(Cl)c1	inactive	–

Structure (SMILES)	outcome	fluorescence, % of fluorescein
Cn1nnc2c(C(N)=O)ncn2c1=O	inactive	–
N#Cc1cscn1	inactive	–
Cn1c(=O)c2c(ncn2CCO)n(C)c1=O	inactive	–
NCc1ccc(S(N)(=O)=O)cc1	–	0.0433% [at 18.6 µM]
CCCCCCC1(C)CCC(=O)O1 (configuration not stated)	inactive	–
Cc1cc(-c2ccccc2)nnc1NCCN1CCOCC1	inactive	–
O=C(O)CSCC(=O)NC1CCSC1=O (configuration not stated)	inactive	–
CC(C)(CO)C(O)C(=O)NCCCO (configuration not stated)	inactive	–
C=CC(=O)OCC1CCCO1 (configuration not stated)	inactive	–
CCOc1cccc(N)c1	inactive	–
CC(C)=CCC/C(C)=C/COC=O	inactive	–
CO[Si](CCCn1c(=O)n(CCC[Si](OC)(OC)OC)c(=O)n(CCC[Si](OC)(OC)OC)c1=O)(OC)OC	inactive	–
C[C@]12CCC(=O)C=C1CC[C@H]1[C@@H]3CC[C@](O)(C(=O)CO)[C@@]3(C)C[C@H](O)[C@@]12F	inactive	–
CC/C(C)=N\O[Si](C)(O/N=C(\C)CC)O/N=C(\C)CC	inactive	–
C=Cc1ccc(C(C)(C)C)cc1	inactive	–
CC(C)[C@H]1CC[C@H](C)C[C@@H]1O	inactive	–
CC(=O)C(C)O (configuration not stated)	inactive	–

Test: qHTS assay to test for compound auto fluorescence at 460 nm (blue) in HEK293 cell free culture (AID 720681)
Conditions: cell-free medium, autofluorescence 405/460 nm (blue); series mostly up to 91.3 µM
Outline: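 Test compounds were pinned into cell-free culture medium (DMEM with 10% FBS) and fluorescence was read directly at Ex/Em 405/460 nm. Signals were expressed as fluorescence equivalents of triamterene, with DMSO vehicle as control.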

Structure (SMILES)	outcome	fluorescence, % of fluorescent control
C=C(C)[C@@H]1CC=C(C)CC1	inactive	–
COS(=O)(=O)O	inactive	–
O=NN(CCCl)C(=O)NC1CCCCC1	inactive	–
CCCCCCCCCCCCCBr	inactive	–
CC1(C)[C@H]2CC[C@](C)(C2)[C@H]1O	inactive	–
C[C@H]1[C@@H](c2ccccc2)NC(=O)N1C	inactive	–
O=S(=O)(O)c1ccc2c(N=Nc3ccc(S(=O)(=O)O)c4ccccc34)c(O)c(S(=O)(=O)O)cc2c1	inactive	–
CCO[Si](CC)(OCC)OCC	inactive	–
C[C@@H](O)C(=O)O	inactive	–
O=C(O)CONC(=O)c1ccccc1	inactive	–
O=C=NCC1CCCC(CN=C=O)C1 (configuration not stated)	inactive	–
O=C(O)[C@H](O)c1ccccc1	inactive	–
c1ccc2c(CC3=NCCN3)cccc2c1	inactive	–
CN1CCOC(c2ccccc2)c2ccccc2C1 (configuration not stated)	–	-0.103% [at 18.6 µM]
CC(C)OC(=O)OCOP(=O)(CO[C@H](C)Cn1cnc2c(N)ncnc21)OCOC(=O)OC(C)C	inactive	–
C=CC(=O)CCCCC	inactive	–
COC(=O)c1cccc(Cl)c1	inactive	–

Structure (SMILES)	outcome	fluorescence, % of fluorescent control
Cn1nnc2c(C(N)=O)ncn2c1=O	inactive	–
N#Cc1cscn1	inactive	–
Cn1c(=O)c2c(ncn2CCO)n(C)c1=O	inactive	–
NCc1ccc(S(N)(=O)=O)cc1	–	0.104% [at 18.6 µM]
CCCCCCC1(C)CCC(=O)O1 (configuration not stated)	inactive	–
Cc1cc(-c2ccccc2)nnc1NCCN1CCOCC1	inactive	–
O=C(O)CSCC(=O)NC1CCSC1=O (configuration not stated)	inactive	–
CC(C)(CO)C(O)C(=O)NCCCO (configuration not stated)	inactive	–
C=CC(=O)OCC1CCCO1 (configuration not stated)	inactive	–
CCOc1cccc(N)c1	inactive	–
CC(C)=CCC/C(C)=C/COC=O	inactive	–
CO[Si](CCCn1c(=O)n(CCC[Si](OC)(OC)OC)c(=O)n(CCC[Si](OC)(OC)OC)c1=O)(OC)OC	inactive	–
C[C@]12CCC(=O)C=C1CC[C@H]1[C@@H]3CC[C@](O)(C(=O)CO)[C@@]3(C)C[C@H](O)[C@@]12F	inactive	–
CC/C(C)=N\O[Si](C)(O/N=C(\C)CC)O/N=C(\C)CC	inactive	–
C=Cc1ccc(C(C)(C)C)cc1	inactive	–
CC(C)[C@H]1CC[C@H](C)C[C@@H]1O	inactive	–
CC(=O)C(C)O (configuration not stated)	inactive	–

Test: qHTS assay to test for compound auto fluorescence at 535 nm (green) in HEK293 cell free culture (AID 720682)
Conditions: cell-free medium, green autofluorescence 485/535 nm, active compounds read high; series mostly up to 91.3 µM
Outline: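 Fluorescein serves as the green reference fluorophore; each compound's intrinsic emission at 535 nm (excitation 485 nm) is reported as an equivalent amount of that dye, measured in serum-containing DMEM without cells.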

Structure (SMILES)	outcome	activity change
C=C(C)[C@@H]1CC=C(C)CC1	inactive	–
COS(=O)(=O)O	inactive	–
O=NN(CCCl)C(=O)NC1CCCCC1	inactive	–
CCCCCCCCCCCCCBr	inactive	–
CC1(C)[C@H]2CC[C@](C)(C2)[C@H]1O	inactive	–
C[C@H]1[C@@H](c2ccccc2)NC(=O)N1C	inactive	–
O=S(=O)(O)c1ccc2c(N=Nc3ccc(S(=O)(=O)O)c4ccccc34)c(O)c(S(=O)(=O)O)cc2c1	inactive	–
CCO[Si](CC)(OCC)OCC	inactive	–
C[C@@H](O)C(=O)O	inactive	–
O=C(O)CONC(=O)c1ccccc1	inactive	–
O=C=NCC1CCCC(CN=C=O)C1 (configuration not stated)	inactive	–
O=C(O)[C@H](O)c1ccccc1	inactive	–
c1ccc2c(CC3=NCCN3)cccc2c1	inactive	–
CN1CCOC(c2ccccc2)c2ccccc2C1 (configuration not stated)	–	-0.0245% [at 18.6 µM]
CC(C)OC(=O)OCOP(=O)(CO[C@H](C)Cn1cnc2c(N)ncnc21)OCOC(=O)OC(C)C	inactive	–
C=CC(=O)CCCCC	inactive	–
COC(=O)c1cccc(Cl)c1	inactive	–

Structure (SMILES)	outcome	activity change
Cn1nnc2c(C(N)=O)ncn2c1=O	inactive	–
N#Cc1cscn1	inactive	–
Cn1c(=O)c2c(ncn2CCO)n(C)c1=O	inactive	–
NCc1ccc(S(N)(=O)=O)cc1	–	-0.0097% [at 18.6 µM]
CCCCCCC1(C)CCC(=O)O1 (configuration not stated)	inactive	–
Cc1cc(-c2ccccc2)nnc1NCCN1CCOCC1	inactive	–
O=C(O)CSCC(=O)NC1CCSC1=O (configuration not stated)	inactive	–
CC(C)(CO)C(O)C(=O)NCCCO (configuration not stated)	inactive	–
C=CC(=O)OCC1CCCO1 (configuration not stated)	inactive	–
CCOc1cccc(N)c1	inactive	–
CC(C)=CCC/C(C)=C/COC=O	inactive	–
CO[Si](CCCn1c(=O)n(CCC[Si](OC)(OC)OC)c(=O)n(CCC[Si](OC)(OC)OC)c1=O)(OC)OC	inactive	–
C[C@]12CCC(=O)C=C1CC[C@H]1[C@@H]3CC[C@](O)(C(=O)CO)[C@@]3(C)C[C@H](O)[C@@]12F	inactive	–
CC/C(C)=N\O[Si](C)(O/N=C(\C)CC)O/N=C(\C)CC	inactive	–
C=Cc1ccc(C(C)(C)C)cc1	inactive	–
CC(C)[C@H]1CC[C@H](C)C[C@@H]1O	inactive	–
CC(=O)C(C)O (configuration not stated)	inactive	–
